In the library only some 27% were active in any assay of this set; here they are far more common.
CYP2C9 inh: blockers of cytochrome P450 2C9 activity – biochemical, luminescence, ADME assay, primary screen | P11712 | 20% of 96,000 active | AID 777, 2007 | CYP2C9 Supersomes, luciferin-H conversion | inhibition, % at 5 µM;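 active = blocking of liver enzyme CYP2C9 beyond about 50% at 5 µM, limit read from the data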
CYP2C19 activ: human CYP2C19 activators, primary screen, biochemical, luminescence; 96,000 tested, under 10 active; activation factor at 5 µM; recombinant CYP2C19, luciferin-H EGE luminescence; hits give high values; 0 = fully inhibited enzyme, 1 = untreated enzyme; Cytochrome P450 2C19 (Homo sapiens), P33261;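 active = activation factor of at least 2 at 5 µM in the primary screen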;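 note: 0 = wells with 2.5 mM tranylcypromine and 1 = vehicle-only wells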
Cav32 inh: Cav3.2 calcium influx blockers – cell-based, Fluo-4 calcium fluorescence, FDSS, MLSMR library, primary screen. Cav3.2-expressing cells; hits give low values. B-score at 10 µM. 4% of 100,000 active. AID 449739, 2010;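 active = single-dose well whose peak fluorescence ratio is a statistical outlier from its plate by either plate-standardised score or position-corrected B-score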
Target sequence (O95180 whole entry, looked up): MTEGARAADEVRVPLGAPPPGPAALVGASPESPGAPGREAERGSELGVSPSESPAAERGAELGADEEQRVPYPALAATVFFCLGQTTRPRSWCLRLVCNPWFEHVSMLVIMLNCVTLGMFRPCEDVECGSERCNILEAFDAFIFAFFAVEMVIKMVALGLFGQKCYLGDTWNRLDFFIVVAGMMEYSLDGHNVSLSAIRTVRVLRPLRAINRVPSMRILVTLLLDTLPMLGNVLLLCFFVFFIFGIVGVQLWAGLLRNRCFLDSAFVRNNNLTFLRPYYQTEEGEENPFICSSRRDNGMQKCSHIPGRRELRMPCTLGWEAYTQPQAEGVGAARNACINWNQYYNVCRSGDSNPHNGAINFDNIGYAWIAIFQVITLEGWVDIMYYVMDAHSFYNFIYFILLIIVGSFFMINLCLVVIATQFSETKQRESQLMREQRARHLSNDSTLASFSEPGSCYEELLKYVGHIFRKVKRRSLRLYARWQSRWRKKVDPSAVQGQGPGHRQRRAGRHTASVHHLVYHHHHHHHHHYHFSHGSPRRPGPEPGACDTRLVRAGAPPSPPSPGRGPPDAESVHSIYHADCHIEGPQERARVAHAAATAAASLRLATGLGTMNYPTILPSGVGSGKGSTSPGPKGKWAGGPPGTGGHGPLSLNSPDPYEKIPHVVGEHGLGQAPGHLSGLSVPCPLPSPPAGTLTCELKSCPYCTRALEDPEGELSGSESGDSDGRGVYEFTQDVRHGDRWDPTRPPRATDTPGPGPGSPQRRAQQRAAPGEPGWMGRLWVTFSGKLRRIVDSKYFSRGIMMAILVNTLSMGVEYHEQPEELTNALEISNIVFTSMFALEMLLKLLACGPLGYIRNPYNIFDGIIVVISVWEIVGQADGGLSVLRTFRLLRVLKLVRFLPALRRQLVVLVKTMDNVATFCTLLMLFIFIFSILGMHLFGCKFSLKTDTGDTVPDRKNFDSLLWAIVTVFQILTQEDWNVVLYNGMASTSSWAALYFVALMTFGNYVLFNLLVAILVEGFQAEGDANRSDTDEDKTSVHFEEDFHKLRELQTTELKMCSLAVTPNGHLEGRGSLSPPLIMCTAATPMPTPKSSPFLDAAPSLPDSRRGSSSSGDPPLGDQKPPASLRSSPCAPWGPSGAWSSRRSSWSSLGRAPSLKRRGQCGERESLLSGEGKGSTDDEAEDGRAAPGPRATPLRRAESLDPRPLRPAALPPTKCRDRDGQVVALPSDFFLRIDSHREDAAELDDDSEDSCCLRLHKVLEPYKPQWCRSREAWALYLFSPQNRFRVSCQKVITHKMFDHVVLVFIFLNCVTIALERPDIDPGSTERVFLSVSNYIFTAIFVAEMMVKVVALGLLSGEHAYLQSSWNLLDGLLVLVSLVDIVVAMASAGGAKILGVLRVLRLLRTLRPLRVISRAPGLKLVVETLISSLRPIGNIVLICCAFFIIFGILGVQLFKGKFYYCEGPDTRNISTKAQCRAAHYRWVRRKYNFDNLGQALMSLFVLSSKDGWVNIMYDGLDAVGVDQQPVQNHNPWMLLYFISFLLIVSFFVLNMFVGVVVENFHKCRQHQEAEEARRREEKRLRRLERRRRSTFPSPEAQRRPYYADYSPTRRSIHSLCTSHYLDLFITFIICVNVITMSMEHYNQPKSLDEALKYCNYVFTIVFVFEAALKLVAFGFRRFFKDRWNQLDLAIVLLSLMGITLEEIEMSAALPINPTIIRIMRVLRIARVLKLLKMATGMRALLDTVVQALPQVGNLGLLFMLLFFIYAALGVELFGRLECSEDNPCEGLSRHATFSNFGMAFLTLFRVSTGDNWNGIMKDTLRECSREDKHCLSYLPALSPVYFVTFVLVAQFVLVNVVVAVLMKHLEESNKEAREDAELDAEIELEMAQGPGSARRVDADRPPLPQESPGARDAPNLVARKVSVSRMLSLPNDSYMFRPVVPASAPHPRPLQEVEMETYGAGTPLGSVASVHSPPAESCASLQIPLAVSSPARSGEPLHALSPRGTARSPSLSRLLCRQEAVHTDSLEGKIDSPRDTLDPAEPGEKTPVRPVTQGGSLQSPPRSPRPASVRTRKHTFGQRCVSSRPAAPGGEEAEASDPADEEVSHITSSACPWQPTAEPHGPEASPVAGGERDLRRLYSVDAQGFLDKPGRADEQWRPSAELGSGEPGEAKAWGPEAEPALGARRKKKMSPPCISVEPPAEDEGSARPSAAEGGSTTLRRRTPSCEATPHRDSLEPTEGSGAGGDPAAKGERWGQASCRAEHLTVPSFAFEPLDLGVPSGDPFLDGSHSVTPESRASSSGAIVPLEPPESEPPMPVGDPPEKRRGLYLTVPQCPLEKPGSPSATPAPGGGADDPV
CYP2C19 inh: blockers of cytochrome P450 2C19 activity – biochemical, luminescence, ADME assay, primary screen | CYP2C19 Supersomes, luciferin-H EGE luminescence, 30 min | 21% of 96,000 active | inhibition, % at 5 µM | P33261;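 active = CYP2C19 inhibition above a set limit at 5 µM in the primary screen, cut at about 50% in these data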;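 note: plate controls were negative control wells for no effect and 2.5 mM tranylcypromine positive control for full effect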
CYP2C9 act: human CYP2C9 activators, primary screen, biochemical, luminescence | 1.4% of 96,000 active | AID 1024, 2008 | recombinant CYP2C9, luciferin-H conversion; hits give high values; factor 1 = untreated enzyme, 0 = blocked | Cytochrome P450 2C9 (Homo sapiens), P11712 | activation factor at 5 µM;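 active = activation factor of 2 or more for CYP2C9 at a 5 µM dose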;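 note: 0 = sulfaphenazole-blocked wells and 1 = vehicle-only wells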
Pyk2 oligo antag: antagonists of Pyk2 self-association, primary screen, Q293 cells, FERM NanoBiT luminescence, HTS; AID 1347419, 2020; 0.83% of 99,000 active; z-score (the deposit names both 25 µM and 10 µM); hits give low values;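 active = Z-score of -3 or lower, scaled per plate to the spread of control and sample wells; inactive = z-score above -3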;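 note: negative z-score means lost luminescence so less FERM oligomerization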
* hit, by the source's call; . = no result shown.

SMILES	CYP2C9 inh	CYP2C19 activ	Cav32 inh	CYP2C19 inh	CYP2C9 act	Pyk2 oligo antag
Cc1ccc(S(=O)(=O)NC(=O)Nc2cc(C)ccc2F)cc1	10	0.9	-1.7	6	0.9	0.59
CN(C)CCCOC(=O)CCc1ccccc1	2	0.9	0.13	8	1	0.7
CCCCCCCC(=O)N/N=C(\C)c1cccnc1	.	.	0.35	.	.	-0.33
Cc1ccc(-c2cc(C(F)F)n3ncc(C(=O)N4CCN5CCCC5C4)c3n2)cc1 (centres undefined)	37	1.1	1.1	-7	0.6	1.7
CCCNC(=O)NC(C(=O)OC)C12CC3CC(CC(C3)C1)C2 (centres undefined)	40	0.3	1.3	69*	0.6	0.55
CCOC(=O)C(C(=O)OCC)c1cc(Br)c2noc3c2c1C(=O)c1ccccc1-3	32	0.8	-5.5*	22	0.7	-0.64
OC(CN1CCOCC1)CN(c1ccccc1)c1ccccc1 (centres undefined)	65*	0.3	-0.81	70*	0.4	-0.24
O=C(Cc1ccccc1[N+](=O)[O-])NCc1ccccc1Cl	-139	0.5	0.072	47	2.4*	0.18
Cc1ccccc1Cn1c(Cc2ccccc2)nc2ccccc21	25	0.6	-5.5*	37	0.8	-1.7
Cc1cc(C)n(C(=O)c2ccc(Cn3nc(C)c(Br)c3C)o2)n1	.	.	-1.9	.	.	-1.2
Cc1nc(=O)c(-c2ccccc2)c(C)n1-c1ccc(O)c(C(=O)O)c1	6	1	0.37	4	0.9	-0.4
CC(=O)NC(c1cccc([N+](=O)[O-])c1)c1c(OC(C)=O)ccc2ccccc12 (centres undefined)	.	.	-0.45	.	.	-1.9
Oc1c(C(c2cccs2)N2CCN(c3cccc(Cl)c3)CC2)sc2ncnn12 (centres undefined)	54*	0.6	-1.8	42	0.5	.
CCC1SC2=NC(C)=C(C(=O)OCC(C)C)C(/C=C/c3ccccc3OC)N2C1=O (centres undefined)	78*	0.6	-2.3	38	0.2	-0.13
COCCN(CC(=O)NCc1ccccc1)C(=O)CCC(=O)Nc1nccs1	6	1	.	2	0.9	-0.19
CCOC(=O)c1nnn(-c2nonc2N)c1CN(CC)c1ccccc1	89*	0	-4.8*	99*	0.1	-0.26
CC1CCc2c(sc3ncn4c(SCC(=O)NCc5ccco5)nnc4c23)C1 (centres undefined)	58*	0.6	-4	36	0.4	1.9
O=c1[nH]c2cc3c(cc2cc1CN(CCc1ccccc1)Cc1nnnn1CC1CCCO1)OCO3 (centres undefined)	-3	1	-0.085	4	1	-0.2
C#CCSc1nc(-c2ccccc2)cc(C(F)(F)F)c1C#N	2	1.1	0.14	-5	1	-0.6
Cc1ccc(C(=O)N2CCN(c3ccc(C(F)(F)F)cn3)CC2)c(C)c1	19	0.4	-2.5	64*	0.8	-0.08
C=CCn1c(O)c(CN2CCOCC2)c(C)c(C#N)c1=O	8	1	0.72	-1	0.9	-0.39
COc1cccc(/C=N/Nc2snc(SC)c2C#N)c1	66*	0.7	-0.38	30	0.3	0.23
c1ccc(OCc2nnc3sc(-c4cccs4)nn23)cc1	58*	0.5	-1	53*	0.4	1.3
C/C(=N\N=C(/N)SC1CC(=O)N(c2ccccc2)C1=O)c1cccs1 (centres undefined)	56*	0.7	-2.2	29	0.4	-0.59
CCC(=O)NC(Nc1ncc(C)s1)(C(=O)OC)C(F)(F)F (centres undefined)	.	.	-0.15	.	.	0.62
SMILES	CYP2C9 inh	CYP2C19 activ	Cav32 inh	CYP2C19 inh	CYP2C9 act	Pyk2 oligo antag
CCCCNC(=O)C1C2C=CC3(CN(Cc4ccc(C)cc4)C(=O)C13)O2 (centres undefined)	12	1.1	1.3	-5	0.9	0.76
Cc1ccc(C(=O)c2cn[nH]c2-c2cc(Cl)ccc2O)cc1	80*	0	-1.8	96*	0.2	-2.1
Cc1ccc(C=NCc2ccncc2)c(O)c1	72*	0.2	-0.013	76*	0.3	-0.35
CCOC(=O)c1sc(N)c(C#N)c1COC(=O)CNC(=O)c1cc(OC)c(OC)c(OC)c1	64*	0.5	.	53*	0.4	-0.42
CN(CC(=O)O/N=C(\N)c1ccccn1)S(=O)(=O)c1cc(Cl)ccc1Cl	-54	0.9	-0.014	14	1.5	0.32
CC(C)C(=O)Nc1cccc(C(=O)Nc2nccs2)c1	86*	0.8	0.95	20	0.1	0.01
N#CCSc1nnc(-c2cccnc2)n1-c1ccccc1	-5	1.1	2.4	-8	1	0.58
N#CC1=C(N)C(C#N)(C#N)[C@H](c2ccncc2)[C@H]2CC3(CC=C12)OCCO3	71*	0.5	1.4	51*	0.3	0.38
Cc1ccc(S(=O)(=O)N(CC(O)CN2C(=O)NC(C)(C)C2=O)c2ccccc2)cc1 (centres undefined)	14	0.7	-0.82	32	0.9	1
CCCC/C(C)=N/NC(=O)C(=O)NCCc1ccccc1	15	1	-1	2	0.8	-0.38
COc1ccc(C(=O)Cn2nnc(-c3cccs3)n2)cc1	-2	0.6	-0.92	38	1	0.55
N#CC1=C(N)OC2=C(C(=O)CCC2)[C@]12C(=O)N(CC(N)=O)c1ccccc12	22	1	0.74	4	0.8	1.3
OCc1nc2ccccc2n1CC(O)Cn1ccc2ccccc21 (centres undefined)	84*	0.1	-0.019	90*	0.2	2
CNC(=S)N1CCN(c2ccc([N+](=O)[O-])cc2)CC1	24	0.7	.	29	0.8	-0.22
c1ccc(CCN2CCN(c3ncnc4c3cnn4-c3ccccc3)CC2)cc1	78*	0.2	3	79*	0.2	-0.91
COCCN1C(=O)N[C@@H](c2ccccc2)C(C(C)=O)=C1C	.	.	0.84	.	.	.
Cc1csc2nc(CNS(=O)(=O)c3ccc4c(c3)CCCC4)cn12	-103	0.5	-0.41	54*	2*	.
Cc1ccnc(N2CCC(C(=O)Nc3ccc(Oc4ccccc4)cc3)CC2)n1	27	1	.	0	0.7	0.89
CCOc1ccc(-n2ccnc2SCC(=O)Nc2nnc(CC)s2)cc1	23	0.7	-0.54	27	0.8	0.75
COc1ccc(C(=O)c2nc3c(n2O)CCCC3)cc1OC	30	0.9	0.45	12	0.7	0.07
COc1cccc(N2CCCn3c2nc2c3c(=O)n(CCN3CCOCC3)c(=O)n2C)c1	-11	1	-0.077	1	1.1	.
COc1ccc(S(=O)(=O)NCc2ccc(C(=O)N3CCN(c4ccccn4)CC3)cc2)cc1	44	0.8	0.012	20	0.6	0.71
